The values below come from PubChem BioAssay AID720597 (Broad Institute, 2013).

Structures are written as SMILES. Potency and affinity values are given separately. Unmarked numbers belong to inactive results.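 How the source made its calls: active means fitted half-maximal dose no more than twice the top valid tested dose, for compounds that lower signal; inconclusive means fit invalid, or curve flat with activity between -70 and -30; inactive means potency past limit, curve flat within ±30, or signal increasing.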

NAD-dependent protein deacylase sirtuin-5, mitochondrial (Homo sapiens), sequence (Q9NXA8 whole entry, looked up): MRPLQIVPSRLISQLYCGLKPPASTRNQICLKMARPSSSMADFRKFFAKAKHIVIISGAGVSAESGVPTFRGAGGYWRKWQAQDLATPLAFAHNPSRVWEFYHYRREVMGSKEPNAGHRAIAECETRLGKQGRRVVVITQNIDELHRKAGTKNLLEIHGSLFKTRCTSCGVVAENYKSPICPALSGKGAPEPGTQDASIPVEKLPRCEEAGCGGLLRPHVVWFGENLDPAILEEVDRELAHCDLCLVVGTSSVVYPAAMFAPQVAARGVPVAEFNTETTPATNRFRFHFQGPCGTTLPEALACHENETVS

The experiment has as its target NAD-dependent protein deacylase sirtuin-5, mitochondrial (Homo sapiens) (UniProt Q9NXA8). Briefly: SIRT5 deacylase inhibitors, dose response, biochemical, fluorescence imaging, cherry-pick, set 6 (AID 720597).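 Further: lower AMC signal can also come from blocking the trypsin step; 0% = median of neutral control wells and -100% = median of positive control wells.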 The following applies: Purified SirT5, succinyl-peptide-AMC/trypsin fluorescence; series mostly up to 15 µM; activity change, negative = inhibition: at the top concentration.
For `O=C(NCC[C@H]1CC[C@@H](NC(=O)C2CC2)[C@@H](CO)O1)c1cc(Cl)cc(Cl)c1`, the “activity change, negative = inhibition” value is -11.4%.

`COc1ccc(NC(=O)N[C@@H]2CC[C@H](CCn3cc(-c4ccc(OC)cc4)nn3)O[C@@H]2CO)cc1`: the “activity change, negative = inhibition” value is 33.9%.

`COc1ccccc1NC(=O)N[C@@H]1CC[C@H](CCNS(=O)(=O)c2ccc(Cl)cc2)O[C@@H]1CO`: the “activity change, negative = inhibition” value is -15.1%.

With `CCCNC(=O)N1CC(=O)N2[C@H](CO)[C@@H](c3ccc(-c4ccc(F)cc4)cc3)[C@@H]2C1`, the “activity change, negative = inhibition” value is -13.1%.

As to `C[C@@H]1CCCCO[C@@H](CN(C)Cc2ccc(Cl)c(Cl)c2)[C@H](C)CN([C@@H](C)CO)C(=O)c2cc(NS(=O)(=O)c3cccs3)ccc2O1`, the “activity change, negative = inhibition” value is 14.7%.

Consider `C[C@H](CO)N1C[C@H](C)[C@@H](CN(C)Cc2ccc(Cl)c(Cl)c2)Oc2ccc(NC(=O)CCC(F)(F)F)cc2CC1=O`, for which the “activity change, negative = inhibition” value was -5.49%.

For `COc1ccc(S(=O)(=O)Nc2ccc3c(c2)C(=O)N([C@H](C)CO)C[C@@H](C)[C@@H](CN(C)S(=O)(=O)c2ccccc2)OCCCC[C@@H](C)O3)cc1`, the “activity change, negative = inhibition” value is -8.5%.

Take `C[C@H](CO)N1C[C@H](C)[C@@H](CN(C)S(=O)(=O)c2ccccc2F)Oc2cc(C#Cc3cccc(F)c3)ccc2S1(=O)=O`: the “activity change, negative = inhibition” value is 7.3%.

For the molecule `CO[C@H]1CN(C)C(=O)c2cc(NC(=O)NC(C)C)ccc2OC[C@@H](C)N(C(=O)CC2CC2)C[C@@H]1C`, the “activity change, negative = inhibition” value was -9.33%.

As to `C/C=C/c1ccc2c(c1)O[C@H](CN(C)Cc1cccc(F)c1)[C@H](C)CN([C@H](C)CO)S2(=O)=O`, the “activity change, negative = inhibition” value was 9.66%.

`CC(=O)N(C)C[C@@H]1Oc2ncc(C#Cc3cccc(F)c3)cc2C(=O)N([C@H](C)CO)C[C@H]1C`: the “activity change, negative = inhibition” value was 18.7%.

Consider `COc1ccc(S(=O)(=O)Nc2ccc3c(c2)C(=O)N([C@H](C)CO)C[C@@H](C)[C@@H](CN(C)Cc2ccc(Cl)c(Cl)c2)O3)cc1`, for which the “activity change, negative = inhibition” value is 6.62%.

Consider `COc1ccccc1-c1ccc2c(c1)O[C@@H](CN(C)S(=O)(=O)c1ccccc1)[C@H](C)CN([C@@H](C)CO)S2(=O)=O`, for which the “activity change, negative = inhibition” value was -12%.

Regarding `COc1ccc(NC(=O)N(C)C[C@@H]2Oc3ccc(NS(=O)(=O)c4ccc(F)cc4)cc3C(=O)N([C@@H](C)CO)C[C@@H]2C)cc1`, the “activity change, negative = inhibition” value is -16.2%.

For the molecule `O=C(C[C@@H]1C[C@H]2c3cc(NC(=O)c4ccc5c(c4)OCO5)ccc3O[C@H]2[C@H](CO)O1)NCc1ccc(Oc2ccccc2)cc1`, the “activity change, negative = inhibition” value is -12.9%.

As to `C[C@H]1CN([C@@H](C)CO)S(=O)(=O)c2ccc(/C=C/c3ccccc3)cc2O[C@H]1CN(C)C(=O)c1ccc2c(c1)OCO2`, the “activity change, negative = inhibition” value was -5.88%.

Regarding `Cc1ccc(S(=O)(=O)N(C)C[C@H]2OCCCC[C@@H](C)Oc3ccc(NS(=O)(=O)c4ccccc4)cc3C(=O)N([C@@H](C)CO)C[C@@H]2C)cc1`, the “activity change, negative = inhibition” value is -8.6%.

In the case of `C[C@@H]1CCCCO[C@@H](CN(C)Cc2ccc(C(F)(F)F)cc2)[C@@H](C)CN([C@@H](C)CO)C(=O)c2cc(NS(=O)(=O)c3cccs3)ccc2O1`, the “activity change, negative = inhibition” value was -24%.

With `C[C@@H]1CN([C@H](C)CO)S(=O)(=O)c2ccc(/C=C/c3ccccc3)cc2O[C@@H]1CN(C)C(=O)NC1CCCC1`, the “activity change, negative = inhibition” value is 16%.

`C[C@H]1CN([C@@H](C)CO)C(=O)c2cc(NC(=O)CCN3CCOCC3)ccc2O[C@H]1CN(C)C(=O)Nc1ccc2c(c1)OCO2`: the “activity change, negative = inhibition” value is 4.04%.

For `COc1ccc(S(=O)(=O)N2CCC3(CC2)CN(C(=O)c2cccnc2)[C@@H](CO)c2c3c3ccc(OC)cc3n2C)cc1`, the “activity change, negative = inhibition” value is 12.7%.

In the case of `CN(C)C(=O)[C@@H]1[C@@H](CO)[C@@H]2Cn3c(ccc(-c4ccccc4)c3=O)[C@H]1N2CCc1ccccc1`, the “activity change, negative = inhibition” value was 16.8%.

For the molecule `O=C(NCC[C@H]1CC[C@H](NC(=O)C2CC2)[C@@H](CO)O1)c1cc(Cl)cc(Cl)c1`, the “activity change, negative = inhibition” value is 29%.

As to `C[C@H](CO)N1C[C@H](C)[C@H](CN(C)Cc2ccc(Cl)c(Cl)c2)Oc2ccc(NC(=O)CCCCCC(=O)Nc3ccccc3N)cc2C1=O`, the “activity change, negative = inhibition” value was -1.49%.

On to `COc1cccc(CNC(=O)C[C@H]2CC[C@H]3[C@H](COc4ccc(NS(=O)(=O)c5ccccc5F)cc4C(=O)N3C)O2)c1`, for which the “activity change, negative = inhibition” value is 2.21%.

For the molecule `CC(=O)N(C)C[C@H]1Oc2ncc(C3=CCCC3)cc2C(=O)N([C@H](C)CO)C[C@H]1C`, the “activity change, negative = inhibition” value was -4.28%.

For the molecule `CCCNC(=O)N(C)C[C@H]1Oc2cc(C#CC(C)C)ccc2S(=O)(=O)N([C@H](C)CO)C[C@@H]1C`, the “activity change, negative = inhibition” value was 8.83%.

Turning to `CO[C@@H]1CC[C@@H]2CCN(C)C(=O)[C@@H](C)[C@H](OC)CN(C)C(=O)c3cc(C#N)ccc3OC[C@@H]1O2`, the “activity change, negative = inhibition” value was 13.5%.

In the case of `O=C(C[C@H]1CC[C@H]2[C@@H](COC[C@@H](O)CN2S(=O)(=O)c2ccccc2)O1)Nc1ccc(-c2ccccc2)cc1`, the “activity change, negative = inhibition” value is 6.03%.
